Results as given in PubChem BioAssay (NCATS).
Records with an inconclusive call do not appear. A number with no mark means an inactive call. Active and inactive are the calls of the source. Calls come from the whole dose curve; as a rule, active = well fitted inhibition curve with a large enough effect; inconclusive = small, poorly fitted or top-dose-only effect; inactive = flat fitted curve, though single readings scatter.

Test: qHTS of Trypanosoma Brucei Inhibitors: LOPAC Validation (AID 624147)
Conditions: purified enzyme assay, luminescence, 45 min; series mostly up to 57.5 µM; activity change, negative = inhibition: at the top concentration
Source text: Members of the Trypanosomatidae family of parasitic protozoans cause a spectrum of diseases throughout the tropical and subtropical world. Sleeping sickness, caused by two subspecies of Trypanosoma brucei, is endemic to areas of sub-Saharan Africa, while Chagas' disease, a manifestation of Trypanosoma cruzi infection, is prevalent throughout Central and South America. In addition, many species of Leishmania are responsible for a range of cutaneous and visceral diseases, causing ulcers, destructive lesions and kalaazar, a lethal infection of the viscera. These diseases cause severe public health and economic burdens on populations that are often already caught in a tragic cycle of poverty, poor nutrition and disease. Collectively, parasites of the trypanosomatid family infect 30 million people worldwide (~500 million live in endemic areas), and account for ~130K deaths annually. Existing treatments have developed little in the past 50 years, and suffer from toxicity, poor efficacy and resistance; the goal of this project is to develop lead drugs that will be suitable for entry into pre-clinical trials.
Glycolysis in axenically cultured T. cruzi, representing the intracellular pathogenic stage, is also essential for these parasites. {Engel, 1987} This project aims to discover and optimize selective inhibitors of the glycolytic enzyme pyruvate kinase (PYK) from Trypanosoma brucei, the parasite that causes sleeping sickness. […] Trypanosomatid PYKs show significant differences from their human counterparts including only 47-50% sequence identity and different allosteric and activation properties.{Callens, 1992} To this end, a qHTS was done against the MLSMR to discover inhibitors.
NIH Molecular Libraries Probe Production Network [MLPCN]
NIH Chemical Genomics Center [NCGC]
PI Name: Malcolm Walkinshaw, University of Edinburgh
2 uL of TbPYK/substrate buffer (columns 1-3, 5-48) are dispensed into Greiner white solid bottom 1536-well assay plates; column 4 receives only TEA buffer as 0x TbPYK controls. Compounds are then transferred via Kalypsys pin tool equipped with 1536-pin array (10 nL slotted pins, V&P Scientific, San Diego, CA). Following addition of compound, 2 uL of ADP (130 uM final concentration, all columns) is added to initiate the reaction. The plates are then incubated at room temperature for 45 minutes. Kinase-Glo Plus reagent is added (3 uL) and plates incubated for 10 minutes, before being transferred to a ViewLux high-throughput CCD imager (PerkinElmer) wherein single end-point measurements of luminescence are acquired using a clear filter. All reagents are diluted in an assay buffer consisting of 50 mM TEA (pH 7.2), 100 mM KCl, 10 mM MgCl2, 0.05% BSA and 0.01% Tween-20.
All screening operations will be performed on a fully integrated robotic system (Kalypsys, San Diego, CA) containing one RX-130 and two RX-90 anthropomorphic robotic arms (Staeubli, Duncan, SC). Library plates will be screened starting from the lowest and proceeding to the highest concentration. Vehicle-only plates, with DMSO being pin-transferred to columns 5-48, will be inserted uniformly at the beginning and the end of each library in order to monitor and record any shifts in the background, which can be affected by reagent dispensers or loss in enzyme activity over time. Screening data will be corrected, normalized, and concentration-effect relationships will be derived by using publicly-available curve fitting algorithms developed in-house (http://ncgc.nih.gov/pub/openhts).
Potency is the fitted concentration of half-maximal effect.

SMILES | activity change, negative = inhibition [%] | Potency
COc1cc2nc(N3CCN(C(=O)C4CCCO4)CC3)nc(N)c2cc1OC (stereo not given) | -10.6 | 
CC1(C)C(=O)N(CCN2CCC(C(=O)c3ccc(F)cc3)CC2)c2ccccc21 | -8.72 | 
O=C1NC(=O)C(c2ccccc2[N+](=O)[O-])=C1Nc1ccc(O)c(Cl)c1 | -17.8 | 
CC(=O)O[C@H]1C(=O)[C@@]2(C)C([C@H](OC(=O)c3ccccc3)[C@]3(O)C[C@H](OC(=O)[C@H](O)[C@@H](NC(=O)c4ccccc4)c4ccccc4)C(C)=C1C3(C)C)[C@]1(OC(C)=O)CO[C@@H]1C[C@@H]2O (stereo not given in full) | -8.01 | 
CNC[C@H](O)c1ccc(O)c(O)c1 | 3.37 | 
Cc1cccc(C#Cc2ccccc2)n1 | -26.6 | 
O=c1c(O)c(-c2ccc(O)cc2O)oc2cc(O)cc(O)c12 | -9.22 | 
Cc1c(OCC(F)(F)F)ccnc1CS(=O)c1nc2ccccc2[nH]1 (stereo not given) | -27.1 | 
C[C@@H](N)C1CCC(C(=O)Nc2ccncc2)CC1 (stereo not given in full) | -8.44 | 
Nc1nc(N)c(N=O)c(OCC2CCCCC2)n1 | 3.04 | 
CC(C)c1ccc2c(c1)c(SC(C)(C)C)c(CC(C)(C)C(=O)O)n2Cc1ccc(Cl)cc1 | -12.5 | 
CN(C)CCCC1(c2ccc(F)cc2)OCc2cc(C#N)ccc21 (stereo not given) | -8.67 | 
COc1ccccc1N1CCN(CCN(C(=O)C2CCCCC2)c2ccccn2)CC1 | -7.11 | 
Nc1nc(OCc2ccccc2)c2[nH]cnc2n1 | 3.01 | 
NNc1nncc2ccccc12 | 3.35 | 
O=C(O)c1cccnc1Nc1cccc(C(F)(F)F)c1 | -8.27 | 
O=C1c2c(O)cc(O)cc2OC(c2ccc(O)c(O)c2)C1O (stereo not given) | -12.7 | 
O=C(c1ccccc1)c1ccc2n1CCC2C(=O)O (stereo not given) | -16.9 | 

SMILES | activity change, negative = inhibition [%] | Potency
Nc1ccn([C@@H]2O[C@H](CO)[C@@H](O)C2O)c(=O)n1 (stereo not given in full) | -5.61 | 
O=c1cc(N2CCOCC2)oc2c(-c3ccccc3)cccc12 | -6.57 | 
CCN(CC)C(=S)SSC(=S)N(CC)CC |  | 9.53 µM (active)
O=C(CCc1ccc(O)cc1)c1c(O)cc(O)cc1O | -5.56 | 
CC(=O)N1CCN(c2ccc(OC[C@H]3CO[C@](Cn4ccnc4)(c4ccc(Cl)cc4Cl)O3)cc2)CC1 | -13.4 | 
Oc1ccc(-c2nc(-c3ccc(F)cc3)c(-c3ccncc3)[nH]2)cc1 | 6.39 | 
O=C1c2ccccc2-c2n[nH]c3cccc1c23 | -17 | 
COc1ccc2cc([C@H](C)C(=O)O)ccc2c1 | -11.4 | 
C[C@H](Cc1ccc(O)c(O)c1)[C@@H](C)Cc1ccc(O)c(O)c1 |  | 12 µM (active)
O=c1ccc2ccc(O)c(O)c2o1 | -17.6 | 
NC(=NCc1ccccc1)NC(=O)c1nc(Cl)c(N)nc1N | -1.1 | 
COc1cc2c(cc1OC)C1CC(=O)C(CC(C)C)CN1CC2 (stereo not given) | -5.43 | 
CCOC(=O)C(C)Oc1cccc2c(=O)n(CC(=O)Nc3ccc4c(c3)OCCO4)ccc12 (stereo not given) | -7.04 | 
O=Nc1c(-c2c(O)[nH]c3cc(Br)ccc23)[nH]c2ccccc12 | -18.8 | 
NCCCCNCCCN | -8.08 | 
OC(CN1CCN(c2cccc(Cl)c2)CC1)C(c1ccccc1)c1ccccc1 (stereo not given) | 3.15 | 
CC1(C)NC(=O)N(c2ccc([N+](=O)[O-])c(C(F)(F)F)c2)C1=O | -7.3 | 
